Laboratory results reported in the supplement of paper PMC9023506.
Structures can show the parent of a compound that is named as a salt.

tested on: Danio rerio larvae (5 dpf); assay: optomotor response to fast red moving lines, difference vs DMSO (percentage points (treated minus DMSO)); higher = more of the behaviour than the DMSO vehicle control; settings: 10 µM; exposure time: 3 h pre-incubation + 3 h imaging
Experimental: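 5-dpf wild-type zebrafish larvae were imaged in 96-well plates. They were treated with 190 Tocris FDA-approved drugs at 10 µM (1 µl/ml DMSO) for 3 h before and 3 h during imaging at 28.5 °C, 48 larvae per drug. Automated image analysis gave % time moving and optomotor responses. Values are drug group mean minus DMSO vehicle mean (n=844), in percentage points, for 10 behaviours.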

Compound | optomotor response
CCOc1ccccc1OCCN[C@H](C)Cc1ccc(OC)c(S(N)(=O)=O)c1 [Tamsulosin hydrochloride] | -10.3
CC(C)(C(=O)c1cccnc1)c1cccnc1 [Metyrapone] | -11.5
CC(C)CN(C[C@@H](O)[C@H](Cc1ccccc1)NC(=O)O[C@H]1CO[C@H]2OCC[C@H]21)S(=O)(=O)c1ccc(N)cc1 [Darunavir] | 1.68
COc1cc2nc(N3CCN(C(=O)c4ccco4)CC3)nc(N)c2cc1OC [Prazosin hydrochloride] | 3.73
OCCN1C[C@H](O)[C@@H](O)[C@H](O)[C@H]1CO [Miglitol] | -3.78
Cc1ccsc1C(=CCCN1CCC[C@@H](C(=O)O)C1)c1sccc1C [Tiagabine hydrochloride] | 21.7
C[C@H]1O[C@H](O[C@H]2[C@H](O)[C@@H](O)[C@@H](O[C@H]3[C@H](O)[C@@H](O)C(O)O[C@@H]3CO)O[C@@H]2CO)[C@H](O)[C@@H](O)[C@@H]1N[C@H]1C=C(CO)[C@@H](O)[C@H](O)[C@H]1O (stereo not given in full) [Acarbose] | 12.4
C[C@@H](O[C@H]1OCCN(Cc2n[nH]c(=O)[nH]2)[C@H]1c1ccc(F)cc1)c1cc(C(F)(F)F)cc(C(F)(F)F)c1 [Aprepitant] | 7.32
OCCOCCN1CCN(C2=Nc3ccccc3Sc3ccccc32)CC1 [Quetiapine hemifumarate] | -5.91
CCOC(=O)N1CCC(=C2c3ccc(Cl)cc3CCc3cccnc32)CC1 [Loratidine] | -26.1
CCc1nc(N)nc(N)c1-c1ccc(Cl)cc1 [Pyrimethamine] | 9.74
NS(=O)(=O)Cc1noc2ccccc12 [Zonisamide] | -0.856
Nc1nc2c(ncn2COCCO)c(=O)[nH]1 [Acyclovir] | 4.83
CN1CC2c3ccccc3Oc3ccc(Cl)cc3C2C1 (stereo not given) [Asenapine maleate] | -11.9
CN1CCC[C@@H]1Cc1c[nH]c2ccc(CCS(=O)(=O)c3ccccc3)cc12 [Eletriptan hydrobromide] | -9.58
CC(C)(C#N)c1cc(Cn2cncn2)cc(C(C)(C)C#N)c1 [Anastrozole] | -1.59
Clc1ccccc1C(c1ccccc1)(c1ccccc1)n1ccnc1 [Clotrimazole] | 17.9
CCCC1O[C@@H]2C[C@H]3[C@@H]4CCC5=CC(=O)C=C[C@]5(C)[C@H]4[C@@H](O)C[C@]3(C)[C@]2(C(=O)CO)O1 (stereo not given in full) [Budesonide] | 0.572
Cc1cccc(CN2CCN(C(c3ccccc3)c3ccc(Cl)cc3)CC2)c1 (stereo not given) [Meclizine dihydrochloride] | -10.8
O=C(O[C@@H]1C[C@@H]2C[C@H]3C[C@H](C1)N2CC3=O)c1c[nH]c2ccccc12 [Dolasetron mesylate] | -6.96

Compound | optomotor response
COc1cc(Nc2c(C#N)cnc3cc(OCCCN4CCN(C)CC4)c(OC)cc23)c(Cl)cc1Cl [Bosutinib] | 1.89
Nc1nc(NC2CC2)c2ncn([C@H]3C=C[C@@H](CO)C3)c2n1 [Abacavir hemisulfate] | -1.18
CN(C)CCc1c[nH]c2ccc(Cn3cncn3)cc12 [Rizatriptan benzoate] | 5
CCOc1nc2cccc(C(=O)O)c2n1Cc1ccc(-c2ccccc2-c2nnn[nH]2)cc1 [Candesartan] | 1.2
N#Cc1ccc(C(c2ccc(C#N)cc2)n2cncn2)cc1 [Letrozole] | 4.75
Cc1cc(C2CCCCC2)n(O)c(=O)c1 [Ciclopirox] | 3.21
CC(=O)Oc1cc2c(s1)CCN(C(C(=O)C1CC1)c1ccccc1F)C2 (stereo not given) [Prasugrel] | -8.05
CN/C(=N\CCSCc1nc[nH]c1C)NC#N [Cimetidine] | -7.27
CC(C)n1c(/C=C/C(O)CC(O)CC(=O)O)c(-c2ccc(F)cc2)c2ccccc21 (stereo not given) [Fluvastatin sodium] | -5.56
CCCCNc1cc(C(=O)O)cc(S(N)(=O)=O)c1Oc1ccccc1 [Bumetanide] | -7.16
Nc1ncn([C@H]2C[C@H](O)[C@@H](CO)O2)c(=O)n1 [Decitabine] | 1.67
Clc1ccc(COC(Cn2ccnc2)c2ccc(Cl)cc2Cl)c(Cl)c1 (stereo not given) [Miconazole nitrate] | -18.6
CCOC(=O)C1=C(C)NC(C)=C(C(=O)OC)C1c1cccc(Cl)c1Cl (stereo not given) [Felodipine] | -15.9
CC(=O)Nc1ccc(O)cc1 [Acetaminophen] | -11.2
NC(=O)c1ncn([C@@H]2O[C@H](CO)[C@@H](O)[C@H]2O)n1 [Ribavirin] | 0.429
CC1=Nc2ccc(Cl)cc2S(=O)(=O)N1 [Diazoxide] | -1.95
O=C1CCc2ccc(OCCCCN3CCN(c4cccc(Cl)c4Cl)CC3)cc2N1 [Aripiprazole] | 7.59
Cc1cn([C@H]2C=C[C@@H](CO)O2)c(=O)[nH]c1=O [Stavudine] | -8.38
CNC(=O)c1cc(Oc2ccc(NC(=O)Nc3ccc(Cl)c(C(F)(F)F)c3)cc2)ccn1 [Sorafenib] | -21.1
NC(=O)N1c2ccccc2C=Cc2ccccc21 [Carbamazepine] | -9.08
